# Reference: the supplement of paper PMC10849652
# About 7,900 targets were measured; listed, in parts, are those with a hit and a random draw of the rest. About 0.6% of all pairs of compound and target were hits. A number with no mark means an inactive call.
# Key:
# Assay in all cases: log2 fold change, soluble protein after heating vs DMSO (PISA); higher = thermal stabilisation; K562 cells, 10 uM, 30 min; active = over 0.2 and 3.5 SD of the protein, either way, in both replicates (recomputed)
# bafetinib = compound: Cc1ccc(NC(=O)c2ccc(CN3CC[C@H](N(C)C)C3)c(C(F)(F)F)c2)cc1Nc1nccc(-c2cncnc2)n1 [bafetinib]
# Method in brief: (§1)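 Thermal stability values are relative to control samples and come from duplicates. They are expressed as log2 fold changes. For measurement, K562 cells (2×10^6 cells/mL) received 10 μM compound for 30 min, and aliquots were heated for 3 min over 48°C-58°C, pooled, and extracted at 4°C in PBS with 0.5% NP-40. Soluble protein, the supernatant after 21,000xg for 90 min, was quantified by TMTpro 16plex LC-MS/MS with equalised channel sums.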
# [1] = compound: Cc1cccc(CC(=O)N2CCc3c2ccc(-c2cn(C)c4ncnc(N)c24)c3F)n1
# Method in brief: as §1
# nilotinib = compound: Cc1cn(-c2cc(NC(=O)c3ccc(C)c(Nc4nccc(-c5cccnc5)n4)c3)cc(C(F)(F)F)c2)cn1 [nilotinib]
# Method in brief: as §1
# [2] = compound: Cc1nc(Nc2n[nH]c3c2CN(C(=O)N[C@H](CN(C)C)c2ccccc2)C3(C)C)c2sccc2n1
# Method in brief: as §1
# dasatinib = compound: Cc1nc(Nc2ncc(C(=O)Nc3c(C)cccc3Cl)s2)cc(N2CCN(CCO)CC2)n1 [dasatinib]
# Method in brief: as §1
# [3] = compound: Cc1ncc(-c2ccnc(Nc3ccc(S(C)(=O)=O)cc3)n2)n1C(C)C
# Method in brief: as §1
# [4] = compound: Cn1cc(-c2ccc3c(c2)CCN3C(=O)Cc2cccc(C(F)(F)F)c2)c2c(N)ncnc21
# Method in brief: as §1
# [5] = compound: Cn1cc(-c2ccc3nnc(C(F)(F)c4ccc5ncccc5c4)n3n2)cn1
# Method in brief: as §1
# tipifarnib = compound: Cn1cncc1[C@@](N)(c1ccc(Cl)cc1)c1ccc2c(c1)c(-c1cccc(Cl)c1)cc(=O)n2C [tipifarnib]
# Method in brief: as §1
# mubritinib = compound: FC(F)(F)c1ccc(/C=C/c2nc(COc3ccc(CCCCn4ccnn4)cc3)co2)cc1 [mubritinib]
# Method in brief: as §1
# [6] = compound: NC(=O)Nc1cc(-c2cccc(F)c2)sc1C(=O)N[C@H]1CCCNC1
# Method in brief: as §1
# [7] = compound: NC(=O)c1cnc(N[C@@H]2CCCC[C@@H]2N)nc1Nc1cccc(-n2nccn2)c1
# Method in brief: as §1
# [8] = compound: NC1(c2ccc(-c3nc4ccn5c(=O)[nH]nc5c4cc3-c3ccccc3)cc2)CCC1
# Method in brief: as §1
# [9] = compound: NCC(=O)Nc1ccc(-n2nc(C(F)(F)F)cc2-c2ccc3c(ccc4ccccc43)c2)cc1
# Method in brief: as §1
# entinostat = compound: Nc1ccccc1NC(=O)c1ccc(CNC(=O)OCc2cccnc2)cc1 [entinostat]
# Method in brief: as §1
# vorinostat = compound: O=C(CCCCCCC(=O)Nc1ccccc1)NO [vorinostat]
# Method in brief: as §1
# citarinostat = compound: O=C(CCCCCCNC(=O)c1cnc(N(c2ccccc2)c2ccccc2Cl)nc1)NO [citarinostat]
# Method in brief: as §1
# silmitasertib = compound: O=C(O)c1ccc2c(c1)nc(Nc1cccc(Cl)c1)c1ccncc12 [silmitasertib]
# Method in brief: as §1
# [10] = compound: O=C1NC(=O)C(c2cnc3ccccn23)=C1c1cn2c3c(cc(F)cc13)CN(C(=O)N1CCCCC1)CC2
# Method in brief: as §1
# [11] = compound: c1cc(OCCN2CCCCC2)cc(-c2n[nH]c3ccc(-c4nnc[nH]4)cc23)c1
# Method in brief: as §1
# UniProt Q96QU8, sequence (Q96QU8 whole entry, looked up): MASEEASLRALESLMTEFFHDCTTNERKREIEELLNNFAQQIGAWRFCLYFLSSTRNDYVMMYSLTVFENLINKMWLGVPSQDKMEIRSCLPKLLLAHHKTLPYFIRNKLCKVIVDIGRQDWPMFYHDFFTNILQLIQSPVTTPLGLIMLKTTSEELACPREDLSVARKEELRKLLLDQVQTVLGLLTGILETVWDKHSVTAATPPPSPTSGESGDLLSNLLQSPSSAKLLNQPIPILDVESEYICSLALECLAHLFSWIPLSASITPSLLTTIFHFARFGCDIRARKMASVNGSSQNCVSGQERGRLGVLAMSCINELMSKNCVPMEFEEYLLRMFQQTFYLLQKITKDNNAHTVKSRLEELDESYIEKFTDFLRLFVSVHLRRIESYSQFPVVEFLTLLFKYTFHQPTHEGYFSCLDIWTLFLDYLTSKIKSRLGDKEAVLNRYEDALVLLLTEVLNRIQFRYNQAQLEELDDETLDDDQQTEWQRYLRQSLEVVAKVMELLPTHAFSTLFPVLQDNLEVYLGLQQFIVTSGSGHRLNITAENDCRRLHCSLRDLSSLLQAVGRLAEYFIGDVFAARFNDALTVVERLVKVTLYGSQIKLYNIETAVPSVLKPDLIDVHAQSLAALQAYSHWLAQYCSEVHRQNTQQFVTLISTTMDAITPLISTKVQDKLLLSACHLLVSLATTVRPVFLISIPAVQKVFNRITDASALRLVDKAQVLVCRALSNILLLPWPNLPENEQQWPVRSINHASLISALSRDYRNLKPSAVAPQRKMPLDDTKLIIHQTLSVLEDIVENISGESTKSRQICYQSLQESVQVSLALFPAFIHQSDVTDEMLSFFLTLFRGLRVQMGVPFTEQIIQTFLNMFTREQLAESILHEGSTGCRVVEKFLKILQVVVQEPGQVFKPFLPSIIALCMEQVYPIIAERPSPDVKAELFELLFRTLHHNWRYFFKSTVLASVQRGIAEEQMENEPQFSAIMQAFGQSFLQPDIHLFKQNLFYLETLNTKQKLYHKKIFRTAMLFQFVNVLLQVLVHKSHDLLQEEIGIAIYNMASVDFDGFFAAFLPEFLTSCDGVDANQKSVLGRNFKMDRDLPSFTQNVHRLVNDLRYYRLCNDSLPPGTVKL
# UniProt Q9BTX3, sequence (Q9BTX3 whole entry, looked up): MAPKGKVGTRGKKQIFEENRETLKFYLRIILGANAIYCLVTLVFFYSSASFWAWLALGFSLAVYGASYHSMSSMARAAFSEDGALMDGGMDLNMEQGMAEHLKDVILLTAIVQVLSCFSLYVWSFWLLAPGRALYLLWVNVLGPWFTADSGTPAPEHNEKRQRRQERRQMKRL
# UniProt Q6VEQ5, sequence (Q6VEQ5 whole entry, looked up): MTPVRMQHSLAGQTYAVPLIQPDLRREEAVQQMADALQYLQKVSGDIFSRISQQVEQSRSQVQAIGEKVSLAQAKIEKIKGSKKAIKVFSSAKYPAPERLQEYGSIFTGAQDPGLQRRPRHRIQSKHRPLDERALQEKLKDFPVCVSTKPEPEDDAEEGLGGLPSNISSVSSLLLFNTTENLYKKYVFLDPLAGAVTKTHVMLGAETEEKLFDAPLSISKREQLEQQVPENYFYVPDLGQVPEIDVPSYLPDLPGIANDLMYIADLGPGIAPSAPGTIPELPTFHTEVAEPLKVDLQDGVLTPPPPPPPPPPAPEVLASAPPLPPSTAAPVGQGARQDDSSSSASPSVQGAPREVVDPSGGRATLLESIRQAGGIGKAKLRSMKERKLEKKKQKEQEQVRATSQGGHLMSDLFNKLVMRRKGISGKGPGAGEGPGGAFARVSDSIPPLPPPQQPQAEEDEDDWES
# UniProt Q8TBZ6, sequence (Q8TBZ6 whole entry, looked up): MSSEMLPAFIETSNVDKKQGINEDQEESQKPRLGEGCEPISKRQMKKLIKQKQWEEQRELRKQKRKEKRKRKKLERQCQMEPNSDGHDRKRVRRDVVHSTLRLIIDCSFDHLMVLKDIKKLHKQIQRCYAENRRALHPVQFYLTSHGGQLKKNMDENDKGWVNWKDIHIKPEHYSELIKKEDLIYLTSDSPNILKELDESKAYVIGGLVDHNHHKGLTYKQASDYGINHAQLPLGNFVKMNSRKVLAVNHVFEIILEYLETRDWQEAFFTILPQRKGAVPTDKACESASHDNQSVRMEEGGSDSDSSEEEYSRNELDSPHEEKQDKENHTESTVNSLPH
# UniProt Q5VIR6, sequence (Q5VIR6 whole entry, looked up): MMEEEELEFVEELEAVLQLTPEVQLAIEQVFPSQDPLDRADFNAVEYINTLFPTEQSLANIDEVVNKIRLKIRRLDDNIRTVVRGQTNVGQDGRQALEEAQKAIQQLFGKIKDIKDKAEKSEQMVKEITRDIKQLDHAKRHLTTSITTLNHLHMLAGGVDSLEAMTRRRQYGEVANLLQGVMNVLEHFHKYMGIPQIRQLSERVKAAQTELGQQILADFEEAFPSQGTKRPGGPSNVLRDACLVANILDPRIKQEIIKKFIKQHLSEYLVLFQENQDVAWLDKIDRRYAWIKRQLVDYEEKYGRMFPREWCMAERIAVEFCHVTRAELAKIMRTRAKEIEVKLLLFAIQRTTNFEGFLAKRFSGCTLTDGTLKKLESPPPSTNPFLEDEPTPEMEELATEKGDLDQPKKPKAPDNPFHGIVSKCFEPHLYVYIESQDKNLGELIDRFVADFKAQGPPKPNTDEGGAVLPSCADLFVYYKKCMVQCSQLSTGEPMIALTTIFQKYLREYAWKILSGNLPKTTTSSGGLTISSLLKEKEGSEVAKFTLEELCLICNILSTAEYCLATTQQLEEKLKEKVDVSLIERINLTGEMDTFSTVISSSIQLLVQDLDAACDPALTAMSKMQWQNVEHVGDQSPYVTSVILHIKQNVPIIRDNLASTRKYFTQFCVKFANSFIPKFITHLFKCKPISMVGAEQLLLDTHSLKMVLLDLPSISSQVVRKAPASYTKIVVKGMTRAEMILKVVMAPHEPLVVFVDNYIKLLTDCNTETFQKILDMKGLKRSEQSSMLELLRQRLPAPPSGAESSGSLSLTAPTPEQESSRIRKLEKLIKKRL
# UniProt Q9UL33, sequence (Q9UL33 whole entry, looked up): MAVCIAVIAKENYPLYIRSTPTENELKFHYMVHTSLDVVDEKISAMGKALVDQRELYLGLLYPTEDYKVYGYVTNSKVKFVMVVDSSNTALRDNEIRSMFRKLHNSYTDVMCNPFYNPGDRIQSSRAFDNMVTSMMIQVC
# UniProt P26368, sequence (P26368 whole entry, looked up): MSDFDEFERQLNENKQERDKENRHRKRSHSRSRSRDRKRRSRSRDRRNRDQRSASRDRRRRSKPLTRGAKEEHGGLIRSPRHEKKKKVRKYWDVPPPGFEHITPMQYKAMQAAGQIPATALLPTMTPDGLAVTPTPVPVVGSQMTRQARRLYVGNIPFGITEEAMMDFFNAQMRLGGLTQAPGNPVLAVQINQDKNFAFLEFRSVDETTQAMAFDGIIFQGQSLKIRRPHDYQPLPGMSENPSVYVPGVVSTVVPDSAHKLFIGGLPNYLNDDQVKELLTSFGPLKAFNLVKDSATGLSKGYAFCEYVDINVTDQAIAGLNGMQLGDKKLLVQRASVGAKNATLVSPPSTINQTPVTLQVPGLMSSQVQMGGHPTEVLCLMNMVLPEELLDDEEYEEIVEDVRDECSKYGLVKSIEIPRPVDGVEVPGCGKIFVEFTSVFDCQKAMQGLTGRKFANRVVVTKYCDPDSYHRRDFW
# UniProt Q9BVJ6, sequence (Q9BVJ6 whole entry, looked up): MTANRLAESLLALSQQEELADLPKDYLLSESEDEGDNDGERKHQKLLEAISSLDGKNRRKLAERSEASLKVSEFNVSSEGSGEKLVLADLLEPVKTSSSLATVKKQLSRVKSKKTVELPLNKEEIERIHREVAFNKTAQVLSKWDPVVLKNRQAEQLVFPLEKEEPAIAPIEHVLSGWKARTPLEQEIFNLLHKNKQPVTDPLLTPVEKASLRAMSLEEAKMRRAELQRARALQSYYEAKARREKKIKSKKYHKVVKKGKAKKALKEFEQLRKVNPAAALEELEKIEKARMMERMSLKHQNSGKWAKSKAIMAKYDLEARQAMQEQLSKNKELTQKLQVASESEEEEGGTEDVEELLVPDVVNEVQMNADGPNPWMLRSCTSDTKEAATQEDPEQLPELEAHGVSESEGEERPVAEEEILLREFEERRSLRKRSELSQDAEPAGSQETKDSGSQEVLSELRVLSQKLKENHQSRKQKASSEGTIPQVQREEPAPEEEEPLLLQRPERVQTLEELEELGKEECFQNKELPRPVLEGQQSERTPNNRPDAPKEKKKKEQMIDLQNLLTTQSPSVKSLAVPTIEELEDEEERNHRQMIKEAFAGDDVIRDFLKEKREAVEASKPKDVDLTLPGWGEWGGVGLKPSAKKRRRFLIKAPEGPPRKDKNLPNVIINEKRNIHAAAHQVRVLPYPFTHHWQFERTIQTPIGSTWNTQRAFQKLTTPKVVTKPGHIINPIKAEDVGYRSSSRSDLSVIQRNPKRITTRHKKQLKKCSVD
# UniProt A5PLN9, sequence (A5PLN9 whole entry, looked up): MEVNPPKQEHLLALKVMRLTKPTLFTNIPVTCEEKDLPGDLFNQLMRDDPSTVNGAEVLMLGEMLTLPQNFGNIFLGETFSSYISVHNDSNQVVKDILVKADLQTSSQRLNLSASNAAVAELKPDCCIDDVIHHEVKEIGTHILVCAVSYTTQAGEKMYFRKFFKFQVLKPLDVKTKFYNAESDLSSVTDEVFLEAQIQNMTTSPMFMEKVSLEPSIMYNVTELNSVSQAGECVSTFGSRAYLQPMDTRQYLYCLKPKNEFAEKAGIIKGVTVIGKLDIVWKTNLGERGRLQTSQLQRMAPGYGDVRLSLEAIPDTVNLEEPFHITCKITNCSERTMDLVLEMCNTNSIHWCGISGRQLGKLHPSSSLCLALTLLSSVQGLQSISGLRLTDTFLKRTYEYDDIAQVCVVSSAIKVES
# UniProt Q9UDW1, sequence (Q9UDW1 whole entry, looked up): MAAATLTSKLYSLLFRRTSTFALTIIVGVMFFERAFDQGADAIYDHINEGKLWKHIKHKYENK
Target,log2 fold change (bafetinib),log2 fold change [1],log2 fold change (nilotinib),log2 fold change [2],log2 fold change (dasatinib),log2 fold change [3],log2 fold change [4],log2 fold change [5],log2 fold change (tipifarnib),log2 fold change (mubritinib),log2 fold change [6],log2 fold change [7],log2 fold change [8],log2 fold change [9],log2 fold change (entinostat),log2 fold change (vorinostat),log2 fold change (citarinostat),log2 fold change (silmitasertib),log2 fold change [10],log2 fold change [11]
USP25 isoform 3 (UniProt Q9UHP3),-0.043,0.029,-0.021,-0.017,-0.048,0.018,-0.038,0.009,-0.024,0.023,-0.038,-0.027,-0.071,-0.067,0.001,-0.019,-0.021,0.051,-0.03,0.011
USP24 (UniProt Q9UPU5),0.037,0.034,0.096,0.007,-0.098,0.09,0.144,0.105,-0.072,0.056,0.18,0.079,-0.053,0.07,-0.095,-0.012,0.012,0.188,-0.2,0.11
TRAPPC2L (UniProt Q9UL33),-0.042,-0.02,-0.062,-0.068,-0.118,0.064,-0.041,-0.111,-0.111,0.013,0.005,-0.025,-0.126,0.054,0.008,0.068,0.031,0.037,-0.047,-0.099
TRAPPC13 isoform 5 (UniProt A5PLN9),0.11,0.149,-0.019,0,-0.346 (active),-0.056,0.002,-0.112,-0.011,0.057,-0.01,-0.248,-0.269,-0.148,0.045,0.079,0.136,0.017,-0.016,-0.13
UTP14A (UniProt Q9BVJ6),0.157,0,0.011,-0.009,0.07,-0.118,-0.285,-0.09,0.089,-0.086,0.079,0.048,0.083,0.076,0.012,0,-0.04,0.128,0.082,-0.092
VPS50 (UniProt Q96JG6),0.017,0.088,-0.074,-0.077,-0.257 (active),0.038,-0.019,-0.035,-0.066,0.045,0.003,-0.073,-0.11,-0.046,0.06,0.099,0.068,0.06,0.037,0.003
TMEM208 (UniProt Q9BTX3),-0.131,0.097,-0.101,0.092,-0.19,0.185,-0.024,0.01,-0.223,0.062,0.038,-0.133,-0.28,-0.181,-0.01,0.187,0.036,0.048,0.02,-0.09
TSG101 (UniProt Q99816),-0.096,-0.034,-0.014,-0.081,-0.092,-0.007,0.033,-0.024,-0.033,0.052,-0.02,-0.082,-0.157,-0.033,0.038,-0.007,0.053,0.025,-0.103,0.025
TRMT10A (UniProt Q8TBZ6),0.006,-0.022,0.005,-0.018,-0.059,-0.002,0.104,0.008,-0.022,0.05,0.015,-0.005,-0.075,-0.109,-0.039,-0.003,-0.013,-0.023,0.007,-0.02
VPS53 isoform 4 (UniProt Q5VIR6),-0.04,0.036,-0.1,-0.148,-0.087,0.037,-0.035,-0.027,-0.061,0.003,-0.036,-0.062,-0.105,-0.021,0.052,0.018,0.025,0.063,-0.066,-0.02
WASH2P (UniProt Q6VEQ5),-0.06,0.017,-0.069,-0.019,0.03,0.01,-0.008,0.011,0.043,0.06,0.067,-0.088,-0.314 (active),0.02,0.028,-0.016,0.029,0.06,0.092,-0.045
UQCR10 (UniProt Q9UDW1),-0.047,-0.011,-0.003,0.02,-0.009,-0.059,0.072,0.084,0.007,-0.024,-0.053,-0.043,0.076,0.02,-0.003,0.187,0.045,-0.003,-0.067,-0.026
U2AF2 (UniProt P26368),-0.019,-0.241 (active),-0.003,-1.66 (active),0.018,0.049,-0.011,-0.044,0.045,-0.051,-0.125,-0.021,0.033,-0.051,-0.031,-0.129,-0.014,-0.049,0.113,-0.09
XPO6 (UniProt Q96QU8),0.057,-0.05,-0.143,-0.148,-0.109,0.027,-0.001,-0.117,-0.111,0.092,0.068,-0.103,-0.154,-0.118,0.025,0.048,0.085,0.01,0.099,-0.038
TOP2A isoform 4 (UniProt P11388),0.308,0.092,-0.119,0.033,0.102,-0.11,-0.29,-0.324,0.104,-0.292,0.159,0.058,0.307,0.19,-0.042,0.034,-0.112,0.255,0.296,-0.205
VAMP7 (UniProt P51809),-0.066,0.025,-0.034,-0.04,0.002,0.023,0.017,0.086,-0.04,0.003,-0.029,0.001,-0.176,-0.069,0.009,0.025,0.086,0.027,-0.058,0.026
